Broadly, the AC50 is the concentration giving half of the maximal activity seen.

SMILES strings stand for the structures. Where “and” joins values, the source holds several entries; their conditions need not be identical. Identical values can stand only once. Inconclusive results are not listed. Calls of active or inactive are those of the source. The calls were made as follows, unless noted: active = hit-call score of the fitted dose curve at least 0.9, where 1 is the maximum; inconclusive = response in the unintended direction; inactive = score below 0.9.

The values that follow come from PubChem BioAssay (EPA / NIEHS).

Experiment [1] is described as follows: TOX21_p53_BLA_p2_viability: Viability Assessment in the Tox21 HCT-116 p53 Agonism Beta-lactamase Assay, Phase 2 (AID 2283591).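 Also: compound exposure lasted 16 h at 37 °C; actives lower the ATP signal meaning cytotoxicity.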 The procedure, abridged: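 Cytotoxicity readout: CellTiter-Glo ATP luminescence, 30 min at room temperature, after the beta-lactamase read. Cells were HCT116 exposed 16 h at 37C to compounds pin-transferred at 217-fold dilution from DMSO stocks.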

In experiment [2] the target is Cellular tumor antigen p53 (Homo sapiens) (UniProt P04637). Briefly: TOX21_p53_BLA_p2_ratio: Tox21 HCT-116 p53 Agonism Beta-lactamase Assay, Ratio, Phase 2 (AID 2283592). Put shortly:
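Read-out is the blue/green (460/530 nm, 405 nm excitation) ratio after 2 h CCF4-AM loading, fitted as gain versus DMSO. Compounds, pinned at 217-fold dilution from DMSO stocks, stayed 16 h on HCT-116 beta-lactamase reporter cells seeded 5 h earlier.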

Experiment [3] in a line: TOX21_p53_BLA_p3_viability: Viability Assessment in the Tox21 HCT-116 p53 Agonism Beta-lactamase Assay, Phase 3 (AID 2283593).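 Also: cells exposed to compound for 16 h before reading.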 Put shortly:
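Cellular ATP was quantified by CellTiter-Glo luminescence, read after 30 min at room temperature. Beforehand, HCT116 cells (4000/well) received compound 5 h post-seeding, 217-fold diluted from DMSO, then incubated 16 h at 37C.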

For experiment [4], the target named is Cellular tumor antigen p53 (Homo sapiens) (UniProt P04637). Put plainly: TOX21_p53_BLA_p3_ratio: Tox21 HCT-116 p53 Agonism Beta-lactamase Assay, Ratio, Phase 3 (AID 2283596). The procedure, abridged: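 Cells were seeded at 4000/well, rested 5 h at 37C, then dosed with DMSO compound solutions (217-fold dilution) for 16 h. CCF4-AM substrate was loaded for 2 h at room temperature, and the 460/530 nm emission ratio was fitted for gain of signal versus DMSO.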
Chain of Cellular tumor antigen p53 (Homo sapiens) (P04637 whole entry, looked up): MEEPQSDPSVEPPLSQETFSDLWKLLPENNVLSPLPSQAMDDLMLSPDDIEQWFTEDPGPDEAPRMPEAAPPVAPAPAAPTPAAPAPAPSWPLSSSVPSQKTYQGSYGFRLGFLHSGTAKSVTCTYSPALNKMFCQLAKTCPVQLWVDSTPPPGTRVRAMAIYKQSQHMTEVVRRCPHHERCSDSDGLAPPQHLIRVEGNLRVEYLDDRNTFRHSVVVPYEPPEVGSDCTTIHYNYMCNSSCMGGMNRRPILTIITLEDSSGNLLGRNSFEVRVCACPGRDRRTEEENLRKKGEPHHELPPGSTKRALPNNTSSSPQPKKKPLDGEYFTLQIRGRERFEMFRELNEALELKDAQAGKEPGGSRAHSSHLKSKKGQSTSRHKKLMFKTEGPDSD

Experiment [5] can be described thus: TOX21_p53_BLA_p4_viability: Viability Assessment in the Tox21 HCT-116 p53 Agonism Beta-lactamase Assay, Phase 4 (AID 2283597).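 Also: hits lower the luminescence signal meaning cytotoxicity.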 Put shortly: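 Cytotoxicity as reduced cellular ATP (CellTiter-Glo luminescence, 30 min room temperature), measured in the same wells following the CCF4 FRET p53 reading. Human HCT-116 cells received compounds in DMSO (217-fold dilution) for 16 h.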

Experiment [6] concerns the target Cellular tumor antigen p53 (Homo sapiens) (UniProt P04637). Briefly: TOX21_p53_BLA_p5_ratio: Tox21 HCT-116 p53 Agonism Beta-lactamase Assay, Ratio, Phase 5 (AID 2283599). Put shortly: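 Beta-lactamase reporter ratio (blue 460 nm over green 530 nm, 405 nm excitation) after 2 h CCF4-AM loading, in HCT-116 cells exposed 16 h at 37 C to compounds pinned at 217-fold dilution. Increases relative to DMSO baseline scored.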

The nature of experiment [7]: TOX21_p53_BLA_p5_viability: Viability Assessment in the Tox21 HCT-116 p53 Agonism Beta-lactamase Assay, Phase 5 (AID 2283600). The procedure, abridged:
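Viability came from CellTiter-Glo ATP luminescence, read after 30 min at room temperature. Before this, HCT-116 p53-bla cells (4000/well) had 16 hours of compound exposure at 37C, with DMSO stocks diluted 217-fold on transfer.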

Experiment [8] addresses Cellular tumor antigen p53 (Homo sapiens) (UniProt P04637). Briefly: TOX21_p53_BLA_p4_ratio: Tox21 HCT-116 p53 Agonism Beta-lactamase Assay, Ratio, Phase 4 (AID 2283601). The procedure, abridged: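 Signal is the blue/green (460nm/530nm) ratio of cleaved versus uncleaved CCF4-AM substrate, read after 2 h substrate loading. Cells were HCT116 carrying the p53-responsive beta-lactamase reporter, dosed 16 h at 37C, 5% CO2; CellTiter-Glo measured in parallel.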

Experiment [9] concerns Thyroperoxidase (TPO), gene 54314. Briefly: CCTE_Simmons_AUR_rTPO: CCTE's Amplex UltraRed Assay for Thyroperoxidase (TPO) Inhibition, Simmons Lab (AID 2283662).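 Also: potency for loss of signal meaning inhibition of peroxidase activity.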 The procedure, abridged:
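Cell-free peroxidase activity assay using rat thyroid gland microsomes with excess H2O2 (300 uM) and 25 uM Amplex UltraRed. Compounds tested from 5 nM to 87.5 uM; fluorescence measured after 30 min at 37C, analysed relative to DMSO baseline.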

The nature of experiment [10]: CCTE_Simmons_CellTiterGLO_HEK293T: Viability Assessment in CCTE's Assays for Thyroperoxidase (TPO) Inhibition, Simmons Lab (AID 2283665).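 Also: cells exposed to compound for 24 h before readout; actives reduce ATP signal below DMSO vehicle meaning cytotoxicity.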 The procedure, abridged: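 Luminescent ATP readout (CellTiter-Glo, 20 min at room temperature) after 24 hr exposure of HEK293T cells to 5 nM–87.5 uM final compound; signal loss relative to DMSO vehicle indicated cytotoxicity; dichlone titrated as positive control.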

The target in experiment [11] is Luciferin 4-monooxygenase (Photinus pyralis) (UniProt P08659). Put plainly: CCTE_Simmons_QuantiLum_inhib_2: CCTE's Firefly Luciferase Inhibition Assay, Simmons Lab (AID 2283767). The procedure, abridged:
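Cell-free QuantiLum luciferase, 5 ng/well; compounds 5 nM–87.5 uM final, 8 conc, 0.5% DMSO; 30 min, 37C, dark. Detection reagent (150 uM D-luciferin, 147 uM dATP, CoA, DTT, pH 7.8 final) injected per well, kinetic luminescence. Triplicate biological replicates.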

Experiment [12] in a line: ACEA_AR_agonist_AUC_viability: ACEA Biosciences xCELLigence Real-Time Cell Analysis on Androgen Receptor Agonism for Viability (AID 2283775). The procedure, abridged:
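Viability endpoint from xCELLigence impedance in 22Rv1 prostate cells at 80 h. Eight-point series, 100 uM maximum final.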

Experiment [13] is described as follows: CEETOX_H295R_MTT_cell_viability: Viability Assessment in the CeeTox HT-H295R MTT Assay (AID 2283718; active = hit-call score of the fitted dose curve at least 0.9, where 1 is the maximum; inactive = score below 0.9). Put shortly:
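MTT reduction (0.5 mg/ml, 4 h at 37 C; absorbance at 570 and 650 nm) gave viability as background-corrected percent change versus controls. H295R cells had 48 h forskolin (10 uM) prestimulation, then 48 h chemical exposure at 0.1% DMSO.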

Chain of Luciferin 4-monooxygenase (Photinus pyralis) (P08659 whole entry, looked up): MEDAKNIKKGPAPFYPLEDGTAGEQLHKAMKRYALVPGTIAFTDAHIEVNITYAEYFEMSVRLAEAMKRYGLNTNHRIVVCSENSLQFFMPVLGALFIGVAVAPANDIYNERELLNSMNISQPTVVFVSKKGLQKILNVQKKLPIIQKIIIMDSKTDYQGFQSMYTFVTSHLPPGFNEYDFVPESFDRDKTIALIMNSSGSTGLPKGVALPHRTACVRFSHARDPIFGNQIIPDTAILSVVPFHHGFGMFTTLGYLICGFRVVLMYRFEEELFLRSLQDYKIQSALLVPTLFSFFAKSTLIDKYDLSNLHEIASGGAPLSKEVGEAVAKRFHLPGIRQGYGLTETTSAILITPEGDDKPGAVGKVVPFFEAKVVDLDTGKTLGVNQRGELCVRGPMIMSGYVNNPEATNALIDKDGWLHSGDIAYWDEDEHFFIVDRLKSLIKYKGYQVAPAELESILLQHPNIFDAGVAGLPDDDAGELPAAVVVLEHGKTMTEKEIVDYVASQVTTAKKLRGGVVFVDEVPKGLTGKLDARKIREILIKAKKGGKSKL

For the molecule `C[C@]12CCC(=O)C=C1CC[C@@H]1[C@@H]2C(=O)C[C@@]2(C)[C@H]1CC[C@]2(O)C(=O)CO`, the result in [1], in experiment [2], in experiment [3], in [4], in experiment [5] and in experiment [6] was inactive. Further, the result in [7] and in experiment [8] was inactive.
`CCC(C)C=O` (stereo not given): the outcome in experiment [1], in [2], in [3], in experiment [4], in [5] and in experiment [6] was inactive. The outcome in experiment [7] and in experiment [8] was inactive.
With `[Cl][In]([Cl])[Cl]`, the call in [1], in [2], in [3], in experiment [4], in experiment [5] and in experiment [6] was inactive. In addition, the molecule was classed as inactive in [7] and in [8].
As to `C/C=C\C/C=C/CCCCCCCCOC(C)=O`, the result in experiment [1], in experiment [2], in experiment [3], in experiment [4], in experiment [5] and in experiment [6] was inactive. Also, the molecule was called inactive in experiment [7] and in experiment [8].
`SCCc1cnccn1`: the call in [1], in [3] and in experiment [5] was inactive. Besides, the AC50 was 45.1 µM (active) in experiment [2], 21.6 µM (active) in experiment [4], 35.7 µM (active) in experiment [6] and 60.3 µM (active) in [8].
Take `C1CN(SSN2CCOCC2)CCO1`: the result in experiment [1], in experiment [2], in experiment [3], in experiment [4], in experiment [5] and in experiment [6] was inactive. Further, the outcome in experiment [7], in [8], in experiment [11] and in [12] was inactive. Further, the AC50 in experiment [9] was 4.25 µM (active); in experiment [10], 88.9 µM (active).
As for `CC(C)(c1cc(Br)c(OCCO)c(Br)c1)c1cc(Br)c(OCCO)c(Br)c1`, the AC50 in experiment [1] was 37.3 µM (active); in experiment [2], 10.8 µM (active); in experiment [3], 55 µM (active); in experiment [4] it was 19.9 µM (active); in experiment [5], 53.1 µM (active); in experiment [6], 40.1 µM (active). Besides, the AC50 in experiment [7] is 60.1 µM (active); in [8] it was 50.1 µM (active).
For the molecule `CCCCCCCC/C=C\CCCCCCCC(=O)O`, the outcome in [1], in experiment [2], in experiment [3], in experiment [4], in experiment [5] and in experiment [6] was inactive. The molecule was called inactive in experiment [7], in experiment [8] and in experiment [12].
With `O=C(C=Cc1ccccc1)OCc1ccccc1`, the call in experiment [1], in [2], in [3], in experiment [4], in experiment [5] and in experiment [6] was inactive. For the same molecule, the outcome in experiment [7], in experiment [8] and in [13] was inactive.
Take `Cc1cc(=O)n(-c2ccccc2)n1C`: the result in experiment [1], in experiment [2], in [3], in experiment [4], in experiment [5] and in experiment [6] was inactive. Moreover, the molecule was classed as inactive in [7] and in [8].
Regarding `Nc1ccc(Cl)cc1Cl`, the molecule was called inactive in [1], in experiment [2], in experiment [3], in experiment [4], in experiment [5] and in [6]. In experiment [8], the outcome was inactive.
For `N=c1ccn2c(n1)O[C@H]1[C@H](O)[C@@H](CO)O[C@H]12`, the call in experiment [1], in [3], in [5] and in [7] was inactive. Besides, the AC50 in experiment [2] is 1 µM (active) and 2.41 µM (active); in [4], 2.17 µM (active) and 3.17 µM (active); in experiment [6], 2.67 µM (active) and 729 nM (active); in experiment [8], 1.27 µM (active) and 1.19 µM (active).
